How the values were obtained:
Assay in all cases: log2 ratio of Biotin-Ahx-Ub-VS probe labelling (fragment/DMSO); higher = less target engagement (more negative = stronger competition), active = hit call of the paper (q ≤ 0.05, log2 ratio ≤ -1)
Conditions in all cases: compound concentration: 200 uM; treatment time: 3 h
USP34 = USP34 (UniProt Q70CQ2)
Outline: (§1)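 Global-median-normalised Spectronaut label-free quantities were compared by unpaired t-test, and values are average log2 ratios of fragment over vehicle. Only proteins with ≥2 unique peptides were used. HEK293T lysate (495 µg per sample) was treated in triplicate with fragment at 200 µM or vehicle for 3 h and then with Biotin-Ahx-Ub-VS at 0.5 µM final for 1 h. Labelled DUBs were then NeutrAvidin-enriched, digested with LysC and trypsin, and run by diaPASEF LC-MS/MS.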

USP36 = biological target: T1, USP36 (UniProt Q9P275)
T1 sequence (whole entry): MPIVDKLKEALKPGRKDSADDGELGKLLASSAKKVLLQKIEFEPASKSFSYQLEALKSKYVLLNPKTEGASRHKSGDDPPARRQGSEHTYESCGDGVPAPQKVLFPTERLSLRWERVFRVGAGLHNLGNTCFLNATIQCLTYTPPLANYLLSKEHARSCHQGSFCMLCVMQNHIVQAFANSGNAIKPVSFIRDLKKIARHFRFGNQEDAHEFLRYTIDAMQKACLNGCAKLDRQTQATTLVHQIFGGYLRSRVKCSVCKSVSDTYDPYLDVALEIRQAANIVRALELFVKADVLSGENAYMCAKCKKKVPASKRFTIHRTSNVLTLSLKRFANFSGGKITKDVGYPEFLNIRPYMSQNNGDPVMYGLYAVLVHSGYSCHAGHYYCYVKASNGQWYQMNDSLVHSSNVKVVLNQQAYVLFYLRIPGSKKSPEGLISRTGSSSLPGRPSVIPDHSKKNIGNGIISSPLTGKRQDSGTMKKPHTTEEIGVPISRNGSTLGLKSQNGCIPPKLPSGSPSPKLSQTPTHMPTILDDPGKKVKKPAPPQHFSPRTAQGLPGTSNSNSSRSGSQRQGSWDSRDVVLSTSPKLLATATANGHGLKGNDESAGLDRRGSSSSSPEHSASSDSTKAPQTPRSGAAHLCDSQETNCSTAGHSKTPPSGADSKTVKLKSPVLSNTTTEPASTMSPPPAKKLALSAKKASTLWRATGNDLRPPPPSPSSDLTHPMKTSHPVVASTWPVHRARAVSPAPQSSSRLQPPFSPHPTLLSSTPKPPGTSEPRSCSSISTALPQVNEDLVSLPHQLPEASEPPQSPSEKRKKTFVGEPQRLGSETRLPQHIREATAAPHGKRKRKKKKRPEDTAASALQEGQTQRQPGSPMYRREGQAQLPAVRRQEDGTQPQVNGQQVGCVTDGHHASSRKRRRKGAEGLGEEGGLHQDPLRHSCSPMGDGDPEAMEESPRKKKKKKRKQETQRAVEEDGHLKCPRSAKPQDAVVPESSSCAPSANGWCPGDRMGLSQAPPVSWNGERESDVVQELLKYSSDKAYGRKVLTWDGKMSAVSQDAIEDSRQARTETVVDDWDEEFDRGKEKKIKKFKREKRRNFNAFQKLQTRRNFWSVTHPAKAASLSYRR
Outline: as §1

USP38 = biological target: T2, USP38 (UniProt Q8NB14)
T2 sequence (whole entry): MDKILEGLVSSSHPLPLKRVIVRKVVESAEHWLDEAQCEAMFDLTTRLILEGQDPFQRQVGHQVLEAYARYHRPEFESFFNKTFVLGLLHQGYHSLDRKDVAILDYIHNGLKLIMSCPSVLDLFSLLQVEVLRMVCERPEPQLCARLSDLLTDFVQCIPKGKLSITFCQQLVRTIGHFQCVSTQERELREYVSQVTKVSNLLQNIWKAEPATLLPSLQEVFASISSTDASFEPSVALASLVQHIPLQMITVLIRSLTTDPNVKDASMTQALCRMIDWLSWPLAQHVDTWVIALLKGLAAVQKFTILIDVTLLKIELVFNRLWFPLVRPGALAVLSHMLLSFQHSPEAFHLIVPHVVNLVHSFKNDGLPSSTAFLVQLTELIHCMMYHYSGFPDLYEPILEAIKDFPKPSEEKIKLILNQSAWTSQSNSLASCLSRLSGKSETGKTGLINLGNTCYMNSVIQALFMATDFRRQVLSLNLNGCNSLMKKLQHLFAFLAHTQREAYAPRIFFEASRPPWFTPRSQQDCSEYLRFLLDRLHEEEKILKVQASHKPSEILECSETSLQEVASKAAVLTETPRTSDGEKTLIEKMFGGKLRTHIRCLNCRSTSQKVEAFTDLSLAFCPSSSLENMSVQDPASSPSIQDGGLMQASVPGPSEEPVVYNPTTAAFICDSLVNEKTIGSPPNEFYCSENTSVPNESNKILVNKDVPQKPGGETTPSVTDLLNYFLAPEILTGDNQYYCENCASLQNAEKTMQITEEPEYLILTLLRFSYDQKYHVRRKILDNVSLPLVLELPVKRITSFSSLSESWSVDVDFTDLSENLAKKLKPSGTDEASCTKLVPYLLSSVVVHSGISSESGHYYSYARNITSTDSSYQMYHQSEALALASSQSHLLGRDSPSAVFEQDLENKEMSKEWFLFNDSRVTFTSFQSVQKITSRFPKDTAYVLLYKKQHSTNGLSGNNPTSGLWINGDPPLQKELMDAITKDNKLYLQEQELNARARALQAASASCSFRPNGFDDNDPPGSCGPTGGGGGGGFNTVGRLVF
Outline: as §1

USP39 = biological target: T3, USP39 (UniProt Q53GS9)
T3 sequence (whole entry): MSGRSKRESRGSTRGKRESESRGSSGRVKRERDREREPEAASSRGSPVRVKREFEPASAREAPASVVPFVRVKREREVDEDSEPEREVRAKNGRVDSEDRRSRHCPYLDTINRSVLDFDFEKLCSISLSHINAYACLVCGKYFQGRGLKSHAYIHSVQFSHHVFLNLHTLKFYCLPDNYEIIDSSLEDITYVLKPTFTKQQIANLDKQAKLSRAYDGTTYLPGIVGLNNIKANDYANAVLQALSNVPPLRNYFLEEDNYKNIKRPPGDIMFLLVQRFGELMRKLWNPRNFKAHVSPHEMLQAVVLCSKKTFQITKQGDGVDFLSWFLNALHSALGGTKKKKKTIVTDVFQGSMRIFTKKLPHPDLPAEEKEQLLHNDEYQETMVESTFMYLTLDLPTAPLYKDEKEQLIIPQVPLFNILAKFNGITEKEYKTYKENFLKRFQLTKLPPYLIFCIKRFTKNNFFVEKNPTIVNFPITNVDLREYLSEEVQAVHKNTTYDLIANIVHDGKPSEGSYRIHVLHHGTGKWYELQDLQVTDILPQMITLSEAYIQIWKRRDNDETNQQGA
Outline: as §1

USP4 = biological target: T4, USP4 (UniProt Q13107)
T4 sequence (whole entry): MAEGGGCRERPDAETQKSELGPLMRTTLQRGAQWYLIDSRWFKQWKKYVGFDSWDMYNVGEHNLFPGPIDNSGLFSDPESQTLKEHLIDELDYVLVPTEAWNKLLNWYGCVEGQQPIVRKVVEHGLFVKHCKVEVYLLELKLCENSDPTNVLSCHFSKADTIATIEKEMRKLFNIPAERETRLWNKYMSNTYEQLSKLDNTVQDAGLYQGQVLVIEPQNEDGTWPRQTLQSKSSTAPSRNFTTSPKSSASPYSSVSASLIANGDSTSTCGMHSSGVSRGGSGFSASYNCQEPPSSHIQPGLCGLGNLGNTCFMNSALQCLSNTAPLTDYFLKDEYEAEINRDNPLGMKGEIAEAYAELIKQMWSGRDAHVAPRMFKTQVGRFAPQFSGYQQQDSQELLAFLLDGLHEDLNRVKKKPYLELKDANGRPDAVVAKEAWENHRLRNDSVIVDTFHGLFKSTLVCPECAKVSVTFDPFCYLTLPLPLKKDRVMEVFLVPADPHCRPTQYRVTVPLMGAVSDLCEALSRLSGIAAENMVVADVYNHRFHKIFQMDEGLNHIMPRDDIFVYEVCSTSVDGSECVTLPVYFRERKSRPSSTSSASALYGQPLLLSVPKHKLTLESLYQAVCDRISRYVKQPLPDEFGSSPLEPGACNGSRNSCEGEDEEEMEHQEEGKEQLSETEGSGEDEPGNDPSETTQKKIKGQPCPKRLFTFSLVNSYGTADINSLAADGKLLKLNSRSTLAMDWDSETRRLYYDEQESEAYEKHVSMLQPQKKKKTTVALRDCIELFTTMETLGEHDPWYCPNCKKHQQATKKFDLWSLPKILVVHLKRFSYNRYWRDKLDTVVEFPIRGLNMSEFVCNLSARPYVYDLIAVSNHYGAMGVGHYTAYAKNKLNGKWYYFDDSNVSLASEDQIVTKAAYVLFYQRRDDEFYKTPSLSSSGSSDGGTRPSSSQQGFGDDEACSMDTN
Outline: as §1

Measured: log2 ratio of Biotin-Ahx-Ub-VS probe labelling

USP34, sequence (Q70CQ2 whole entry, the tested form may be a part): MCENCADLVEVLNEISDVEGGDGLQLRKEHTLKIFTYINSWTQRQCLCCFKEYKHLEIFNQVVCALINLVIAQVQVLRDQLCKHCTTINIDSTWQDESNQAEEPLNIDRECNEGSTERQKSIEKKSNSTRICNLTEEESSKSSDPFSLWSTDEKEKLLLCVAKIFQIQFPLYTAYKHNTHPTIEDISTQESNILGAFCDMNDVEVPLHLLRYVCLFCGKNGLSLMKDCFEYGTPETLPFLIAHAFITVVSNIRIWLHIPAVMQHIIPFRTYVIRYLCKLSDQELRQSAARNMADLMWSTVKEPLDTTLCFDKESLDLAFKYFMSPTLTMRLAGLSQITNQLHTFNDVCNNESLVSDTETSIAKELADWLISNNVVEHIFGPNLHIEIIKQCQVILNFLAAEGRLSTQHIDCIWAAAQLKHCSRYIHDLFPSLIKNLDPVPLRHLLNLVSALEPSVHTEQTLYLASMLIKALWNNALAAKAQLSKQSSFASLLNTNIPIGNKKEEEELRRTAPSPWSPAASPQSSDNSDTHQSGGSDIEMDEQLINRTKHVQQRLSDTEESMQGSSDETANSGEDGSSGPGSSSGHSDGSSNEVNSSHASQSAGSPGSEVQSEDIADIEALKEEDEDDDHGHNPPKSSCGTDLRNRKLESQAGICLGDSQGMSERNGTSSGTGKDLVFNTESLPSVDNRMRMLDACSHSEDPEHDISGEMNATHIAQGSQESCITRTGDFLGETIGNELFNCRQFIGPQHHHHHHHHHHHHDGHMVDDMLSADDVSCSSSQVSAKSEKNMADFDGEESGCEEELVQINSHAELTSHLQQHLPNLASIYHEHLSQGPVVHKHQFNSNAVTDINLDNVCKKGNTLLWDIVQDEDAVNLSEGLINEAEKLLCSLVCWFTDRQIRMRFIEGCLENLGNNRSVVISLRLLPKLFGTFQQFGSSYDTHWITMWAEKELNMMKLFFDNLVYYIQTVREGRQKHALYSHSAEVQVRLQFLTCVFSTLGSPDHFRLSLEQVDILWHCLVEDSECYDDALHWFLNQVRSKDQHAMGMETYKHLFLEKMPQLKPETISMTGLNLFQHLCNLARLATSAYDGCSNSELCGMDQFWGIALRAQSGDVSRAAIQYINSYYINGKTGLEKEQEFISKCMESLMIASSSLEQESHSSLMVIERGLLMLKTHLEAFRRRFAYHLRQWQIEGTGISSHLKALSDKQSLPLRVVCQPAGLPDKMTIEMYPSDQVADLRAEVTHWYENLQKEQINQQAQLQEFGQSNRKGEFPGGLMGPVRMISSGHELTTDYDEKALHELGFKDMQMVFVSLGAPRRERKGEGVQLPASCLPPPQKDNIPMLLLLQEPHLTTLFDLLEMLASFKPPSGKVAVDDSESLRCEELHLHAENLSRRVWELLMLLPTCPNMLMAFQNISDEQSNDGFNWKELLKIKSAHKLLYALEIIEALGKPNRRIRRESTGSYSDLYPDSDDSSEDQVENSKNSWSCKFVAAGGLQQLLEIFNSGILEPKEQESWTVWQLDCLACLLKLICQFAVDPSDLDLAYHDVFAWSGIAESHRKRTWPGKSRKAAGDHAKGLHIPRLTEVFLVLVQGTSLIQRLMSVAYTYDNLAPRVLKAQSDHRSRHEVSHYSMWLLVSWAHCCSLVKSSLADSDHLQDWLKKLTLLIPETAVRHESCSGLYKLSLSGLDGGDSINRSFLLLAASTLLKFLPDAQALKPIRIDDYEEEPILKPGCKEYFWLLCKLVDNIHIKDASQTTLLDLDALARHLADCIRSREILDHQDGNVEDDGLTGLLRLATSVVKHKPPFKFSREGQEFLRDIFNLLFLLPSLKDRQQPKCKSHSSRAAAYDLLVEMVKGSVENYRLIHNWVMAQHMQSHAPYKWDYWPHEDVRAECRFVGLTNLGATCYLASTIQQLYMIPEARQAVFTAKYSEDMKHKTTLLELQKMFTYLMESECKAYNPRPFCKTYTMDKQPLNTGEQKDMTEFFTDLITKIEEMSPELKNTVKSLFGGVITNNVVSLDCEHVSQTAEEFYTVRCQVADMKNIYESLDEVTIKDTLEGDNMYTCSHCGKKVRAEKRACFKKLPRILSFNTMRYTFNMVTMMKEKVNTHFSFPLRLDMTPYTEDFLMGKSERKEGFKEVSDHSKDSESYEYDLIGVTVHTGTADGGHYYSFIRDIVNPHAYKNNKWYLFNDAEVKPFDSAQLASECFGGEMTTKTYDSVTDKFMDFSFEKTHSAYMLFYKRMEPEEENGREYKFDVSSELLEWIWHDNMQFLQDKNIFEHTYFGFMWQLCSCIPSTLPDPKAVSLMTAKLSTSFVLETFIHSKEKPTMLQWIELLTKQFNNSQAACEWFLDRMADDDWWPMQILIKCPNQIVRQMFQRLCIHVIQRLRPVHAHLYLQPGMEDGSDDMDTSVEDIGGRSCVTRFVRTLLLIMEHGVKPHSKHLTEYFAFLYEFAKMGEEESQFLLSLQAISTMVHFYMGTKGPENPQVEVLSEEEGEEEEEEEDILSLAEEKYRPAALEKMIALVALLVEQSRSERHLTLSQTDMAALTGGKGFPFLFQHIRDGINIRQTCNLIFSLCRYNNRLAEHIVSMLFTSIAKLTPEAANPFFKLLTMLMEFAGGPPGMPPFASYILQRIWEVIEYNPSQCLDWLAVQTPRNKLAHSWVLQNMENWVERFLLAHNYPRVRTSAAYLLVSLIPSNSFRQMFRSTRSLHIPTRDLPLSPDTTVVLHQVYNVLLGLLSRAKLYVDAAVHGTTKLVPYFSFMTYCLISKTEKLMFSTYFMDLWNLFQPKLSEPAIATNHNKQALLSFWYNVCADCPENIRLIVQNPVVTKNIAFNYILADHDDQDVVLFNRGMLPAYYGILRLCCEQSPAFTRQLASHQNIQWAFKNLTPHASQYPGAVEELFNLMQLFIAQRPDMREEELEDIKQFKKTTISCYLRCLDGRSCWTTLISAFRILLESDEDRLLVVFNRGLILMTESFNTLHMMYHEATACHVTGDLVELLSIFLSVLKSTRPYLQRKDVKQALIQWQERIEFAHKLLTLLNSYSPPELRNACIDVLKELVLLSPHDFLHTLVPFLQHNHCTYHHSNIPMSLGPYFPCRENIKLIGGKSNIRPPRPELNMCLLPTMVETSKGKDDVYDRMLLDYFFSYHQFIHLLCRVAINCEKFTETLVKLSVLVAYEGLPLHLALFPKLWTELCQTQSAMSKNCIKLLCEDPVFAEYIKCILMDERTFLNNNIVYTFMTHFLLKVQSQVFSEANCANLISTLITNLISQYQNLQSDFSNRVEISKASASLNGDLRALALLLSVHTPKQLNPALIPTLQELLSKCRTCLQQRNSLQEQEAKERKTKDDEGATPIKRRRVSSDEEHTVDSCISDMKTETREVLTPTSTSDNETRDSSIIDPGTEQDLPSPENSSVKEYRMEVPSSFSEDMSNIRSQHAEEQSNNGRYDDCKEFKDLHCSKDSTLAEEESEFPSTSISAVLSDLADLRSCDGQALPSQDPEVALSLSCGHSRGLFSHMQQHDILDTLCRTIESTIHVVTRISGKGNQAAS

CN1C(=O)c2ccc(NC(=O)CCl)cc2C1=O
inactive: USP34 -0.233 | USP36 0.0568 | USP38 -0.169 | USP39 0.16 | USP4 -0.181
